Screening results: PubChem BioAssay, National Center for Advancing Translational Sciences (NCATS)
The list is not random: actives were taken first. Their share in the collection is about 11%.
hNpr1 antagonist: blocks ANP-stimulated signaling of human Npr1 receptor | Potency, µM (top dose mostly 46.3 µM), for inactives: at the top dose activity change, negative = inhibition, hits mostly inhibitors | 76,000 compounds, 1.6% hits | P16066 | HEK293 hNpr1 GloSensor cGMP, ANP-stimulated luminescence | AID 1347048; calls by dose curve; note: nearly all actives have a fitted effect of over 60% in size
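HEK293 cells stably expressing human Npr1 and cGMP GloSensor pGS-40F, loaded 2 h with 2% GloSensor reagent, given compound 30 min at room temperature. Luminescence read before and 20 min after 0.1 nM hNppA.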
NIH3T3 tox: cytotoxic compounds in NIH 3T3 cells; NIH 3T3 viability, CellTiter-Glo ATP luminescence, 48-72 h; Potency, µM (doses to about 96.7 µM), for inactives: at the top dose activity change, negative = cytotoxicity, most hits filed as inhibitors; 94,000 compounds, 4.3% hits; AID 1345082; note: nearly all actives have a fitted effect of over 55% in size
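Viability of NIH 3T3 cells after 48 or 72 hr compound treatment at 37 °C was assessed by CellTiter-Glo, with luminescence imaged following a 10 min room-temperature step.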
HEK cytotox: cytotoxic compounds in HEK 293 cells; AID 1345083; Potency, µM (series often up to 115 µM), inactives show at the top dose activity change, negative = cytotoxicity, hits mostly inhibitors; 94,000 compounds, 6.6% hits; HEK 293 viability, ATP luminescence (CellTiter-Glo), 48-72 h; note: nearly all actives have a fitted effect of over 60% in size
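Pintool-delivered compounds were incubated with HEK 293 cells (250 cells/well) at 37 degree Celsius for 48 or 72 hr. ATP-dependent luminescence (CellTiter-Glo) then reported remaining viable cells.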
Luciferase inh: inhibitors of firefly (Photinus pyralis) luciferase | P08659 | purified P. pyralis luciferase, luminescence, biochemical | Potency, µM (titrated, usually from 115 µM), most hits filed as inhibitors | 76,000 compounds, 2.5% hits; note: nearly all actives have a fitted effect of over 65% in size
Target sequence (P08659 whole entry, looked up): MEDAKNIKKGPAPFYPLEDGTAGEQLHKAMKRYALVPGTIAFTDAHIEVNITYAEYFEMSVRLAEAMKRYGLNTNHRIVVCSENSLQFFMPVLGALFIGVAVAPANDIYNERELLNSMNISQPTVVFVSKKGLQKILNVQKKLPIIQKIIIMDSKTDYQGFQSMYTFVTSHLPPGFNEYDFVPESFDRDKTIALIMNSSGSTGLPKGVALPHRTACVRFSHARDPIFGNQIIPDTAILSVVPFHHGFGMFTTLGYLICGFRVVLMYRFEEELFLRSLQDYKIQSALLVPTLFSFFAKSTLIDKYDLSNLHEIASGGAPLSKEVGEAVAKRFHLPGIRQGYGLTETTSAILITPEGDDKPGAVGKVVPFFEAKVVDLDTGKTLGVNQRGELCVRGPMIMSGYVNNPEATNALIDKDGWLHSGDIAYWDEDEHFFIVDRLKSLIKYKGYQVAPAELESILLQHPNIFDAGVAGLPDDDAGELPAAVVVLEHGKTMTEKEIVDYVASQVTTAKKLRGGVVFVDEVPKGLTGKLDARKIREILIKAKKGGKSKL
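Luminescence read by CCD imager after adding enzyme (10nM final) to wells holding compound, titrated in qHTS. Substrates 10uM each D-luciferin and ATP; buffer 50mM Tris acetate pH 7.5, 10mM Mg acetate, Tween-20, BSA.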
An asterisk follows results filed as active; i = inactive; ? = inconclusive; / = not tested or not shown; [ ] = remark or other dose. Unless noted, calls come from the whole dose curve; as a rule, active = well fitted curve in the direction sought with a large enough effect; inconclusive = small, poorly fitted or top-dose-only effect, or another doubt; inactive = no such curve, though single readings can be large; an effect the other way counts as inactive or inconclusive. % is set by controls: 0 for no effect and ±100 for the full control effect; potency is the fitted concentration of half-maximal effect.

SMILES | hNpr1 antagonist | NIH3T3 tox | HEK cytotox | Luciferase inh
COc1ccccc1CCN1CCCC(CN(C)C(=O)C(=O)c2cccn2C)C1 (configuration not stated) | 1% | ? | -22% | i
COCCNc1ncc(-c2ccccc2)c2c1OCC2 | -4%[70.6 µM] | ? | ? | 28µM*
Cc1ccsc1-c1[nH]nc2ncc(-c3ccccc3)nc12 | -11%[70.6 µM] | ? | ? | i
COC(=O)c1ccc2nc(C[C@@H]3C[C@@H](C(C)C)[C@H](CNC(=O)CCC(=O)O)C=C3C)[nH]c2c1 | -2% | -9% | -13% | i
CSCC(=O)N[C@H]1CCN2C(=O)c3cc(-c4ccc(Cl)cc4)ccc3NC(=O)[C@H]12 | -20%[70.6 µM] | ? | ? | ?
O=[S+]1([O-])NCC2(CCCN(Cc3ccc(Cl)cc3)C2)Oc2ncccc21 (configuration not stated) | / | ? | 89µM* | /
Cc1nn(-c2ccc(C(C)C)cc2)c(C)c1[C@@H]1C=C[C@@H](NCc2cccc(C#N)c2)C1 | -19%[70.6 µM] | ? | 25µM* | ?
COc1cccc(CNC(=O)C2CN(C3CCCC3)C(=O)N2)c1 (configuration not stated) | / | -6%[138 µM] | i | /
COCCn1ccc2c(C3=CCOCC3)nc(-c3cccc(C(N)=O)c3)cc21 | -3%[70.6 µM] | 25µM* | ? | i
O=C(C1CC1)N1CCC(C(=O)N2CCC(N3Cc4ccccc4C3=O)CC2)CC1 | / | -15% | -10% | /
COc1cccc(CNC(=O)N2CCC(Oc3ncccc3C(=O)N3CCCCC3)C2)c1 (configuration not stated) | 1% | i | 3% | i
CN1CCC(NC[C@H]2O[C@H](Cc3cc(-c4ccc(F)cc4)on3)CC[C@@H]2O)CC1 | ? | 89µM* | ? | i
O=C(NC1CCC(O)CC1)C1CCCN(c2nc(-c3ccccc3)nc3c2CCC3)C1 (configuration not stated) | -3% | ? | ? | i
Cc1nn(-c2ccccc2)c2c1C(C1CC1)N(C1CCN(C(=O)c3ccccc3Cl)C1)C2=O (configuration not stated) | / | 22µM* | 35µM* | /
O=C(c1ccccc1Br)N1CCN(c2cc(-c3cccs3)[nH]n2)CC1 | -25% | ? | ? | i
O=C(c1cccc2[nH]ccc12)N1CC(Oc2cccc(-c3nc(-c4ccccc4)no3)c2)C1 | 1% | ? | 35µM* | ?
Cn1nc(C2CCCN2)c2c(C(=O)N3CCC(F)CC3)cc(C3CC3)nc21 (configuration not stated) | / | 2% | i | /
Clc1ccccc1CNC1(Cc2cc(-c3ccccc3)on2)COC1 | -14%[70.6 µM] | ? | 112µM* | i
COc1ccc(CN2CCC(N3Cc4cnc(C)n4C3=O)CC2)cc1 | 0%[70.6 µM] | -18%[138 µM] | ? | i
COc1ccc(NC(=O)N2CCc3c(C(=O)NC(C)C)cccc32)cc1 | 2.5µM* | ? | 25µM* | 0.28µM*
CSc1cccc(N2C(=O)[C@@H]3C[C@@H](NC(=O)c4cccn4C)CCN3C2=O)c1 | -24%[70.6 µM] | 0%[138 µM] | -7%[172 µM] | i
Cc1nn(-c2ccccc2)c2c1C(C1CC1)N(C1CN([S+](=O)([O-])c3c(C)noc3C)C1)C2=O (configuration not stated) | / | 0% | -3% | /
CCCNC(=O)CC(c1ccc(F)cc1)c1c[nH]c2ccccc12 (configuration not stated) | -12% | ? | ? | i
COCCn1ccc2c(C3=CCOCC3)nc(-c3cccc(N[S+](C)(=O)[O-])c3)cc21 | -3%[70.6 µM] | 35µM* | ? | i
COCCn1ccc2c(C3=CCOCC3)nc(-c3cccc4[nH]ccc34)cc21 | -1%[70.6 µM] | 50µM* | 28µM* | i
SMILES | hNpr1 antagonist | NIH3T3 tox | HEK cytotox | Luciferase inh
Cc1cccc(-n2nc(C)c(CCC(=O)N(C)C(C)C)c2Oc2ccccc2)c1 | -27% | 16µM* | 40µM* | i
CC(C)NC(=O)c1ccc2nnc(-c3cccc([S+](C)(=O)[O-])c3)n2c1 | / | -13% | i | /
C=CCc1ccccc1OCCN(C)Cc1nc(C)ccc1O | 0% | ? | ? | i
Cc1nn2c(c1-c1ccccc1C(C)C)N(C(=O)c1ccn(C)n1)CCC2 | -1%[70.6 µM] | ? | 1%[172 µM] | i
Cn1cc(CN2Cc3ccc(C(=O)Nc4ccc(F)cc4)cc3OCC2=O)cn1 | -5%[70.6 µM] | -25%[138 µM] | ? | i
O=C(NCC(F)F)C1CCCN1c1nccc(Nc2ccccc2F)n1 (configuration not stated) | / | -28% | -12% | /
Cc1cc(C)cc(NC(=O)N2[C@@H]3CC[C@H]2CC(NC(=O)c2ccc(F)cc2)C3)c1 (some centres not stated) | -6% | ? | 40µM* | i
Cc1cccc(CN2CCc3c(n(Cc4cccnc4)n(-c4ccccc4)c3=O)C2)n1 | -5%[70.6 µM] | 100µM* | -2%[172 µM] | i
COc1cccc(CNC(=O)[C@@H]2C[C@@H](O)CN2C2CCN(C(=O)c3ccccc3OC)CC2)c1 | -3% | -13% | -7% | i
O=C(NC1CC1)C1CCN(C(=O)c2ncn3c2COC(c2ccc(F)cc2)C3)CC1 (configuration not stated) | 3% | i | 8% | 35µM*
Cc1cc(=O)n(CC(=O)Nc2cccc(C)c2C)c(N(C)Cc2ccccc2)n1 | -17% | ? | ? | i
O=C(NCc1cccs1)C1CCc2nnc(-c3cccc(C(F)(F)F)c3)n21 (configuration not stated) | / | -28% | -16% | /
O=C1Cc2c(-c3ccc4c(c3)OCO4)n[nH]c2CN1CC1CCOCC1 | 3%[70.6 µM] | 10µM* | -28%[172 µM] | i
Cn1ccc2ccc(-c3nc(C4CCOC4)no3)cc21 (configuration not stated) | 1% | ? | -25% | 35µM*
CCC1=C(C(=O)OC)C(c2cccc(C)c2)N2C(CC(=O)N3CCCCC3C)=CSC2=N1 (configuration not stated) | -19% | -20% | 45µM* | i
COc1ccc(N2CCN(c3nc(C(=O)NCc4ccco4)cs3)CC2)cc1 | -25% | ? | ? | i
CC1=C[C@@H](CNC(=O)C2CCCCC2)[C@H](C(C)C)C[C@H]1Cc1nc2ccccc2n1C | ? | 32µM* | 32µM* | i
COc1ccc(CC(=O)NC2CCCN(c3ccnc4ccnn34)C2)cc1 (configuration not stated) | / | -12% | 5% | /
CCn1nccc1C(=O)N1CCC2(CC1)c1[nH]c3ccc(OC)cc3c1CCN2C | 8% | -20% | ? | i
COc1ncc(-c2cccc(COc3ccc4c(cnn4CC[S+](C)(=O)[O-])c3)c2)cn1 | ? | -15%[138 µM] | 71µM* | ?
CNC(=O)[C@@H](c1ccc(OC)cc1)N1CCC[C@H]1C(=O)NCC1CCCCC1 | 0%[70.6 µM] | 100µM* | ? | i
Cc1noc(-c2cn(C3CCN(C(=O)c4ccc5c(c4)OCO5)C3)nn2)n1 (configuration not stated) | -6% | -9% | 0% | i
O=C(c1nnc(COc2cccc(N3CCOCC3)c2)n1Cc1ccccc1)N1CCC[C@@H]1c1ccc(Br)cc1 | ? | ? | ? | i
CC1=C[C@@H](CNC(=O)C(C)(C)C)[C@H](C(C)C)C[C@H]1Cc1nnc(-c2ccccc2F)o1 | -27%[70.6 µM] | ? | 32µM* | i
O=C(Nc1cccc(F)c1)N1CC(Oc2ccc(-c3nc(-c4ccccc4)no3)cc2)C1 | 7.1µM* | ? | ? | 2.5µM*
